Laboratory results as given in PubChem BioAssay (Tox21).
“And” between values parts separate entries of the source, which are not always exact repeats. Identical values can stand only once. Inconclusive results are not listed. A structure can be active in one record and inactive in another. The source made the active and inactive calls. Unless noted, calls follow the shape of the dose curve; as a rule, active = well fitted cell-killing curve with a large enough effect in the repeat runs; inconclusive = weak or mixed curves; inactive = no such curve, though single readings can be large or run the other way.

tested on: not listed separately; assay: qHTS assay to identify small molecule antagonists of the peroxisome proliferator-activated receptor delta (PPARd) signaling pathway - cell viability counter screen (AID 743213); conditions: PPARd-bla HEK293H viability, CellTiter-Glo luminescence, 17 h; series mostly up to 62 µM; viability change, negative = cytotoxic: at the top concentration; also: nearly all actives have a fitted effect of over 50% in size
Outline: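 In this counter screen, HEK293H cells carrying a UAS-beta-lactamase reporter are co-treated with test compounds and 300 nM L165041 (final) for 17 h at 37 C; cell viability is quantified by CellTiter-Glo luminescence.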
% is scaled to controls: 0 for no effect and ±100 for the full control effect; potency is read from the fitted curve at half-maximal effect.

| SMILES | Potency | viability change, negative = cytotoxic |
| --- | --- | --- |
| CCc1cc(C(C)(C)C)c(O)c(C(C)(C)C)c1 | inactive |  |
| COC(=O)[C@H]1[C@H]2C[C@@H]3c4[nH]c5cc(OC)ccc5c4CCN3C[C@H]2C[C@@H](OC(=O)c2cc(OC)c(OC)c(OC)c2)[C@@H]1OC | 17.9 µM (active) |  |
| NCCCCCC(=O)O |  | 20.1% (inactive) |
| CC(C)(C)NCC(O)COc1ccccc1OCC1CCCO1 (stereo unspecified) |  | 1.66% (inactive) |
| CC(N)=O |  | -7.9% [at 226 µM] (inactive) |
| O=c1n(CC2CO2)c(=O)n(CC2CO2)c(=O)n1CC1CO1 (stereo unspecified) | inactive |  |
| NC(N)=Nc1nc(CSCC/C(N)=N/S(N)(=O)=O)cs1 | inactive |  |
| CC(=O)CC(C)=O |  | 1.98% [at 80.4 µM] (inactive) |
| CC(=O)OCC1=C(C(=O)O)N2C(=O)[C@@H](NC(=O)Cc3cccs3)[C@H]2SC1 |  | -23.7% (inactive) |
| OCC(CO)N[C@H]1C[C@](O)(CO)[C@@H](O)[C@H](O)[C@H]1O |  | 7.42% (inactive) |
| CC1COC(=O)O1 (stereo unspecified) |  | 5.19% (inactive) |
| Cc1occc(=O)c1OC(=O)C(C)C |  | 8.69% (inactive) |
| C=C(C)C1CC=C(C)C(OC(C)=O)C1 (stereo unspecified) | inactive |  |
| Cc1scc2c1N(C(=O)CN1CCN(C)CC1)c1ccccc1NC2=O |  | 5.65% (inactive) |
| Cc1cc(C2(c3cc(C)c(O)cc3C)OS(=O)(=O)c3ccccc32)c(C)cc1O | inactive |  |
| Nc1cc(S(=O)(=O)O)cc2cc(S(=O)(=O)O)cc(O)c12 | inactive |  |
| Nc1ccc2cc3ccccc3cc2c1 | inactive |  |
| CNC1(C)C2CCC(C2)C1(C)C (stereo unspecified) |  | -8.58% (inactive) |
| CC(=O)O[C@]1(C(C)=O)CC[C@H]2[C@@H]3C[C@H](C)C4=CC(=O)CC[C@]4(C)[C@H]3CC[C@@]21C | inactive |  |
| c1ccc2n[nH]nc2c1 | inactive and 38.9 µM (active) |  |
| CCn1c2ccccc2c2cc(N)ccc21 |  | -14.8% (inactive) |
| CCN(CC)C(=O)Nc1ccc(OCC(O)CNC(C)(C)C)c(C(C)=O)c1 (stereo unspecified) |  | -24.8% (inactive) |
| Cc1cc(C(C)(C)C)c(O)c(C(C)(C)C)c1 |  | 4.41% (inactive) |
| NNCCc1ccccc1 | inactive |  |
| CC(C)CCOCc1ccccc1 |  | 19.3% (inactive) |

target: Peroxisome proliferator-activated receptor delta (Homo sapiens) (UniProt Q03181); assay: qHTS assay to identify small molecule antagonists of the peroxisome proliferator-activated receptor delta (PPARd) signaling pathway (AID 743215; active = well fitted inhibition curve with a large enough effect in the signal ratio in the repeat runs, not every such curve was filed as active; the % refers to the signal ratio;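 also: cells stimulated with agonist L165041 at 300 nM final during compound exposure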); conditions: HEK293H PPARd-UAS-bla, beta-lactamase FRET ratio, antagonist, 17 h; series mostly up to 62 µM; ratio activity, negative = inhibition: at the top concentration
Outline: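 PPARd UAS-bla HEK293H cells were pre-incubated 5 h at 37 C, then given test compounds in DMSO plus agonist L165041 (300 nM final). After 17 h at 37 C, beta-lactamase FRET substrate was added; fluorescence read after 2 h at room temperature.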

Chain of Peroxisome proliferator-activated receptor delta (Homo sapiens) (Q03181 whole entry, looked up): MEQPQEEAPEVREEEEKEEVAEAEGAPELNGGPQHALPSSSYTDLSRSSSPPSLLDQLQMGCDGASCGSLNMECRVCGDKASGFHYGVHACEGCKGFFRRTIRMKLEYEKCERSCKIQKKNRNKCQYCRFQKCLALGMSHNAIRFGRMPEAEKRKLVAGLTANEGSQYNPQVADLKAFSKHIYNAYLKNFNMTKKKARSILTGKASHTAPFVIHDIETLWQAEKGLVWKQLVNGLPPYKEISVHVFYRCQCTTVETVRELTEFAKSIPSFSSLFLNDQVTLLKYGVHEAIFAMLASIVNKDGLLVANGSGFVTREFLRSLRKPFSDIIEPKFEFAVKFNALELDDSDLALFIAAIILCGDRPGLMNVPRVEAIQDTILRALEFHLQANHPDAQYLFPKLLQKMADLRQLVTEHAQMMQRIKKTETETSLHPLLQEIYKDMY

| SMILES | Potency | ratio activity, negative = inhibition |
| --- | --- | --- |
| CCc1cc(C(C)(C)C)c(O)c(C(C)(C)C)c1 | inactive |  |
| COC(=O)[C@H]1[C@H]2C[C@@H]3c4[nH]c5cc(OC)ccc5c4CCN3C[C@H]2C[C@@H](OC(=O)c2cc(OC)c(OC)c(OC)c2)[C@@H]1OC |  | -20.1% (inactive) |
| CC(C)(C)NCC(O)COc1ccccc1OCC1CCCO1 (stereo unspecified) |  | 4.77% (inactive) |
| O=Nc1ccc(Nc2ccccc2)cc1 | 30.9 µM (active) |  |
| CCC(=O)/C=C/C1C(C)=CCCC1(C)C (stereo unspecified) |  | 0.267% [at 80.4 µM] (inactive) |
| NC(N)=Nc1nc(CSCC/C(N)=N/S(N)(=O)=O)cs1 | inactive |  |
| OCC(CO)N[C@H]1C[C@](O)(CO)[C@@H](O)[C@H](O)[C@H]1O |  | 6.95% (inactive) |
| Cc1occc(=O)c1OC(=O)C(C)C |  | 9.02% (inactive) |
| C=C(C)C1CC=C(C)C(OC(C)=O)C1 (stereo unspecified) | inactive |  |
| Cc1scc2c1N(C(=O)CN1CCN(C)CC1)c1ccccc1NC2=O |  | 1.32% (inactive) |
| O=S(=O)(O)c1ccc2nc(-c3ccccc3)[nH]c2c1 | inactive |  |
| CC[C@@H](N)CO |  | 2.94% [at 80.4 µM] (inactive) |
| CNC1(C)C2CCC(C2)C1(C)C (stereo unspecified) |  | -4.95% (inactive) |
| CC(=O)O[C@]1(C(C)=O)CC[C@H]2[C@@H]3C[C@H](C)C4=CC(=O)CC[C@]4(C)[C@H]3CC[C@@]21C |  | 20% (inactive) |
| c1ccc2n[nH]nc2c1 |  | 11.5% (inactive) |
| CCc1ccc(C(c2ccc(CC)cc2)C(Cl)Cl)cc1 | inactive |  |
| CCn1c2ccccc2c2cc(N)ccc21 |  | 0.643% (inactive) |
| CCN(CC)C(=O)Nc1ccc(OCC(O)CNC(C)(C)C)c(C(C)=O)c1 (stereo unspecified) |  | -2.2% (inactive) |
| Cc1cc(C(C)(C)C)c(O)c(C(C)(C)C)c1 | inactive |  |
| COc1cc(C(=S)N2CCOCC2)ccc1O |  | -11.8% (inactive) |
| NNCCc1ccccc1 | inactive |  |
